In PubChem BioAssay:
Values without a mark were called inactive. For some of these results: Entries with a potency or affinity are not part of this list. Activity calls are given as the source filed them. Unless noted, no rule for the calls is given here.

Key:
[1] = antimalarial activity against Dd2 strain (AID 2302;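 active = growth inhibition above 50% at the single 2 µM test dose, taken to imply half-maximal potency below 2 µM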;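 also: 0% = DMSO untreated growth and 100% = chloroquine plus artemisinin killed control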); details: P. falciparum Dd2 in RBCs, LDH growth readout, 72 h; at 2 µM; hits give high values
[2] = HepG2 cytotoxicity, primary screen, cytotoxicity control for P. falciparum antimalarial project, cell-based, ATP luminescence (AID 2303;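 active = inhibition above 50%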;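 also: 0% = DMSO wells and 100% = digitonin-killed cells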); details: HepG2 viability, 24-48 h, at 10 µM, hits give high values
[3] = target: L-lactate dehydrogenase (Plasmodium falciparum (isolate CDC / Honduras)) (UniProt Q27743); experiment: PfLDH activity inhibition – cell lysate, 3D7 strain, counter-screen for P. falciparum growth inhibition project (AID 2304);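 also: 0% = vehicle and 100% = reference inhibitor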; details: P. falciparum 3D7 crude extract, LDH APAD/NBT absorbance; at 2 µM; hits give high values
Chain of L-lactate dehydrogenase (Plasmodium falciparum (isolate CDC / Honduras)) (Q27743 whole entry, looked up): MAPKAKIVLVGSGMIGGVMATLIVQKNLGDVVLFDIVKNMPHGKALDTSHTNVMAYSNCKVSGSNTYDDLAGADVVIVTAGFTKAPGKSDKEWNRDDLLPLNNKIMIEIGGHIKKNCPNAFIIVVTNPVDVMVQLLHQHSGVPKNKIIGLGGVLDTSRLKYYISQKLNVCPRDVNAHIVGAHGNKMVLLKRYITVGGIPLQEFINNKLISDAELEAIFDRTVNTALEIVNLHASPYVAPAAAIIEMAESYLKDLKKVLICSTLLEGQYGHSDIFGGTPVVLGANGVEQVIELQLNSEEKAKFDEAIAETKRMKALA

[4] = inhibition of 3D7 malaria parasite growth – strain 3D7 (AID 2306);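 also: 0% = DMSO wells and 100% = chloroquine plus artemisinin control wells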; details: P. falciparum 3D7 erythrocytic growth, LDH absorbance, 72 h; at 2 µM; hits give high values
[5] = target: Calcium-dependent protein kinase 1 (Plasmodium falciparum (isolate 3D7)) (UniProt P62344); experiment: PfCDPK1 kinase inhibitors, biochemical, TCAMS library (AID 1159585; cut-off not given, nearly all actives have IC50 up to about 0.98 µM;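 also: inhibitors leave more ATP so luminescence rises with inhibition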); details: recombinant PfCDPK1, Kinase-Glo ATP depletion luminescence
Chain of Calcium-dependent protein kinase 1 (Plasmodium falciparum (isolate 3D7)) (P62344 whole entry, looked up): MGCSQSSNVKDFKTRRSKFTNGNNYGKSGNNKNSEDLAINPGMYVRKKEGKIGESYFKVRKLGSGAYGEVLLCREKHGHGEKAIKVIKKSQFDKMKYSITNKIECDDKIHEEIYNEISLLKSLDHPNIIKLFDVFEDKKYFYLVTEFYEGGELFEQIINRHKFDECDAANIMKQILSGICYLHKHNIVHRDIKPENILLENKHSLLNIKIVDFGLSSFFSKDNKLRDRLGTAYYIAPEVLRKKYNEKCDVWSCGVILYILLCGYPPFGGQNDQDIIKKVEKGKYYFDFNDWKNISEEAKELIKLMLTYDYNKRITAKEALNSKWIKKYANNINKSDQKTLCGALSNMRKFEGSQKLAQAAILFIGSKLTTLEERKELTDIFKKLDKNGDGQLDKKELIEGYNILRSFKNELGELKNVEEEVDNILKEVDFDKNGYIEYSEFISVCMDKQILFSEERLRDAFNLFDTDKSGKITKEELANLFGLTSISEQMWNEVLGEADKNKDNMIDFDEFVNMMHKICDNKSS

[6] = target: Plasmodium falciparum protein kinase 6 (PK6, PF3D7_1337100) (UniProt Q8IDW1); experiment: PfPK6 kinase inhibitors, biochemical, TCAMS library (AID 1159586); details: recombinant PfPK6, Kinase-Glo ATP depletion luminescence
Chain of Plasmodium falciparum protein kinase 6 (PK6, PF3D7_1337100) (Q8IDW1 1-305): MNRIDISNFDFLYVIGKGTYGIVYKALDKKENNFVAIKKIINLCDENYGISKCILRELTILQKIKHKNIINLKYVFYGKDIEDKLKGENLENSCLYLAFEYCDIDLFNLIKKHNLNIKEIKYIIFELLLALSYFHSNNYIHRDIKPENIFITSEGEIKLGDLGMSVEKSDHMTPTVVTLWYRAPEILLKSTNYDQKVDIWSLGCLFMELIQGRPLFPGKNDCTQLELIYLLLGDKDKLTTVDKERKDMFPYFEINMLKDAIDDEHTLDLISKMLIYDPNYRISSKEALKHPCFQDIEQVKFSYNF

[7] = target: Protein kinase 7 (PK7), Plasmodium falciparum 3D7 (PF3D7_0213400) (UniProt Q7YTF7); experiment: inhibition of Plasmodium PK7 catalytic activity – biochemical, TCAMS antimalarial set, Kinase-Glo luminescence (AID 1159587); details: recombinant PfPK7, Kinase-Glo ATP depletion luminescence
Chain of Protein kinase 7 (PK7), Plasmodium falciparum 3D7 (PF3D7_0213400) (Q7YTF7 1-343): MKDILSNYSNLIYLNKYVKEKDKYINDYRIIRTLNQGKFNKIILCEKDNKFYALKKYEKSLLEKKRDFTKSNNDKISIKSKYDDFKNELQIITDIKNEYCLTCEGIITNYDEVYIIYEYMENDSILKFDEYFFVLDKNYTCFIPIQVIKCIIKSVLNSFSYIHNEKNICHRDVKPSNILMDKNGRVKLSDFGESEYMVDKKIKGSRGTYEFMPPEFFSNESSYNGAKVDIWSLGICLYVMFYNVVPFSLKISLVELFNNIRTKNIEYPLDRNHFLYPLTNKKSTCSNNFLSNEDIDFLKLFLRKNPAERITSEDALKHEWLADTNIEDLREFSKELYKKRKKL

[8] = target: Calcium-dependent protein kinase 4 (Plasmodium falciparum (isolate 3D7)) (UniProt Q8IBS5); experiment: PfCDPK4 kinase inhibitors, biochemical, TCAMS library (AID 1159588; cut-off not given, nearly all actives have IC50 up to about 0.91 µM); details: recombinant PfCDPK4, Kinase-Glo ATP depletion luminescence
Chain of Calcium-dependent protein kinase 4 (Plasmodium falciparum (isolate 3D7)) (Q8IBS5 whole entry, looked up): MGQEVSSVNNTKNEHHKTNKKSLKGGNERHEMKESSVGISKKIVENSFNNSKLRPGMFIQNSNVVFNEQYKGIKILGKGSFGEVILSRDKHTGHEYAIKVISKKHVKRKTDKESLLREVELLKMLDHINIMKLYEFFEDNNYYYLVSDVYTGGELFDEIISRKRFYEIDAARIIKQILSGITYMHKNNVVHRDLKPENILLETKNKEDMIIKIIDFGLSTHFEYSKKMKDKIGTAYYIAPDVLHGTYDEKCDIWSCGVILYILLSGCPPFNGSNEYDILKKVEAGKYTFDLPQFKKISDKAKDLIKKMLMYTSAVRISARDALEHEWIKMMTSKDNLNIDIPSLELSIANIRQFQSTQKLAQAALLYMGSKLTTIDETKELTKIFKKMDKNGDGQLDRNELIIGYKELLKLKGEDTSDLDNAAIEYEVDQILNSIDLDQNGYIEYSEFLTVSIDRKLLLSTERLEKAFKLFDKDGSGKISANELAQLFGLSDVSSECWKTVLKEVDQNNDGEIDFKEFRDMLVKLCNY

SMILES	growth inhibition [1]	inhibition [2]	inhibition [3] [%]	growth inhibition [4]	outcome [5]	outcome [6]	outcome [7]	outcome [8]
O=C(Nc1nc2cc(S(=O)(=O)NCCc3ccc(F)cc3)ccc2n1CCCn1ccnc1)c1ccc(Cl)cc1	55% (active)	18%	3	100% (active)	inactive	inactive	inactive	inactive
Cc1cc(-c2ccc(NC(=O)N3CCc4cc(Br)c(N5CCN(C)CC5)cc43)cc2)cc(C)n1	4%	29%	-2	92% (active)	inactive	inactive	inactive	inactive
CCN(CCCN1CCCCC1)c1cc(C)nc(Nc2cccc(C(F)(F)F)c2C)n1	37%	57% (active)	-2	99% (active)	inactive	inactive	inactive	inactive
Oc1ccc2ccccc2c1CNCC1CCCCC1	93% (active)	-12%	-5	98% (active)	inactive	inactive	inactive	inactive
NC(N)=Nc1ccc(NC(=O)Nc2ccc(N=C(N)N)cc2)cc1	74% (active)	-5%	1	85% (active)	inactive	inactive	inactive	inactive
O=C(NC1CC1)c1cnc(N2CCN(Cc3c(F)cccc3Cl)CC2)c(Cl)c1	93% (active)	0%	-2	93% (active)	inactive	inactive	inactive	inactive
O=C(NC1CCCc2ccccc21)[C@@H]1CCCN1C(=O)c1ccc(O)c(-c2cccc([N+](=O)[O-])c2)c1 (stereo not given in full)	99% (active)	-5%	5	99% (active)	inactive	inactive	inactive	inactive
Clc1ccc(Cn2nc(Br)nc2Br)c(Cl)c1	96% (active)	4%	2	96% (active)	inactive	inactive	inactive	inactive
O=C(/C=C/c1ccc(Cl)c(Cl)c1)NCCCCCCN1CCCN(C(=O)Nc2cc(Cl)cc(Cl)c2)CC1	2%	26%	-3	98% (active)	inactive	inactive	inactive	inactive
O=C(/C=C/c1ccc(Cl)c(Cl)c1)NCCCCCN1CCCN(C(=O)Nc2ccc(F)c(Cl)c2)CC1	0%	31%	1	95% (active)	inactive	inactive	inactive	inactive
CC(C)(C)c1cc([N+](=O)[O-])cc(C(=O)Nc2ccccc2C(F)(F)F)c1O	99% (active)	74% (active)	5	96% (active)	inactive	inactive	inactive	inactive
O=C(Nc1ccc(Cl)c(Cl)c1)Nc1ccc(F)c([N+](=O)[O-])c1	96% (active)	49%	-3	101% (active)	inactive	inactive	inactive	inactive
O=C(NCc1cccc(OC(F)(F)F)c1)c1cnc2c(c1)nc(-c1cnc(-c3ccccc3)[nH]1)n2CCc1cnc[nH]1	47%	0%	-10	99% (active)	inactive	inactive	inactive	inactive
COc1ccc2nccc([C@@H](O)CN3CCC(NCc4cc5cc(Cl)ccc5[nH]4)CC3)c2c1	64% (active)	27%	5	99% (active)	inactive	inactive	inactive	inactive
CCN(CC)CCOc1ccc(N(Cc2ccc(C(C)(C)C)cc2)C(=O)c2ccc(Cc3ccccc3)cc2)cc1OC	73% (active)	5%	0	99% (active)	inactive	inactive	inactive	inactive
COC(=O)C1=CNC=C(C(=O)OC)C1c1ccc(Cl)c([N+](=O)[O-])c1	79% (active)	-1%	-4	93% (active)	inactive	inactive	inactive	inactive
CCCCCCCN1CC[C@@H](C[C@H](N)Cc2ccnc3ccc(OC)cc23)[C@@H](CC)C1	51% (active)	33%	-2	91% (active)	inactive	inactive	inactive	inactive
NS(=O)(=O)c1ccc(CNC(=O)c2cnc3c(O)cccc3c2Nc2cccc(NC(=O)c3ccc(Cl)c(Cl)c3)c2)cc1	35%	56% (active)	-1	97% (active)	inactive	inactive	inactive	inactive
COc1ccc(-c2cc3ncnc(N4CCN(CCN5CCCC5)CC4)c3s2)cc1	90% (active)	22%	-2	98% (active)	inactive	inactive	inactive	inactive
Cc1cc(NC(=O)c2ccco2)ccc1OC1CCN(Cc2ccc(F)cc2)C1 (stereo not given)	92% (active)	5%	5	96% (active)	inactive	inactive	inactive	inactive
